This excerpt belongs to a sample that is enriched for hits.
KDM5B inhibitor: Primary screen for KDM5B Histone Demethylases FDH-coupled qHTS | KDM5B demethylase, FDH-coupled NADH fluorescence (FDH is formaldehyde dehydrogenase) | AID 1347165, 2019 | Lysine-specific demethylase 5B (Homo sapiens), Q9UGL1 | Potency, µM (highest dose often 57.7 µM), most hits filed as inhibitors | actives 2.6% (n = 220,000); active = well fitted inhibition curve with a large enough effect; note: nearly all actives have a fitted effect of over 70% in size
Target sequence (Q9UGL1 whole entry, looked up): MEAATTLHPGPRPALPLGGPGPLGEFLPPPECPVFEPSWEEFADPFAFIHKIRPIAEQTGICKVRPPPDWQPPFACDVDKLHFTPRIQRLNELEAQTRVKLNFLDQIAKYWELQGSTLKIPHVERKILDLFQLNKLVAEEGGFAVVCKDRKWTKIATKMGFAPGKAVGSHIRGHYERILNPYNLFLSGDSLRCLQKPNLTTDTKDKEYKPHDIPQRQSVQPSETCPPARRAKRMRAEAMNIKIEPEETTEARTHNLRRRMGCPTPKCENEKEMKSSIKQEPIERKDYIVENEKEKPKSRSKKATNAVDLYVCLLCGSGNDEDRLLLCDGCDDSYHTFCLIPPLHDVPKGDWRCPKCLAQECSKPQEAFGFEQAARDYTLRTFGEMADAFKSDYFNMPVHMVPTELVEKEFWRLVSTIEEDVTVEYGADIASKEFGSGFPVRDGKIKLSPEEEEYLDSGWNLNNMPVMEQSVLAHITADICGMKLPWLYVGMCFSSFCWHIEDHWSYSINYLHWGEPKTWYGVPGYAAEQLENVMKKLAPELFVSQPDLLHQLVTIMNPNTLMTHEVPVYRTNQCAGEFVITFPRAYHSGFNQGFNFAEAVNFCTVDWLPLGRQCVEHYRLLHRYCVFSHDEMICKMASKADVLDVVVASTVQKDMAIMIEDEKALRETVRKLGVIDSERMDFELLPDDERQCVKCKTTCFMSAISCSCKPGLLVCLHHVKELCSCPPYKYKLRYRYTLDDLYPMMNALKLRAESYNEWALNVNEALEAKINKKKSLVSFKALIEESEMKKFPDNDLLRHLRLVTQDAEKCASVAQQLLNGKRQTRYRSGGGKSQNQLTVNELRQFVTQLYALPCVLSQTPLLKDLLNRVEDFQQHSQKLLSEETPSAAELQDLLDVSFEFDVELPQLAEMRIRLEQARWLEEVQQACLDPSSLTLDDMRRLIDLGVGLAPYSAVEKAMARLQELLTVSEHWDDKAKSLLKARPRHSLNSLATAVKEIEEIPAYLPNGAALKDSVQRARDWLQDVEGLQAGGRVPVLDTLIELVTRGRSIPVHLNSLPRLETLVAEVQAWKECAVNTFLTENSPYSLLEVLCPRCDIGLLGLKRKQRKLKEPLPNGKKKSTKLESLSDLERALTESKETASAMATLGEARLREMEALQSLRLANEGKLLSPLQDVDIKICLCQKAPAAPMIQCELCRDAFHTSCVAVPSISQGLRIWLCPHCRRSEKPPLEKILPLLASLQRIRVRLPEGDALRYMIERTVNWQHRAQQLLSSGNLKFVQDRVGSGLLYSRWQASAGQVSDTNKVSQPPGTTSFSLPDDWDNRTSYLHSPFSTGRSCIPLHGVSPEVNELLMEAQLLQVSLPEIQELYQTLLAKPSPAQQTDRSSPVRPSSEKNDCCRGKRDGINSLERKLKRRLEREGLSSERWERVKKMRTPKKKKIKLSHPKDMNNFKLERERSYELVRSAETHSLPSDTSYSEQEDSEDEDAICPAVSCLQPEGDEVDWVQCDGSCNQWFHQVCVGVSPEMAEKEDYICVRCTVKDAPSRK
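KDM5BΔAP (200 nM final) in 50 mM HEPES pH 7.5, 0.01% Tween-20 was preincubated 10 min at RT with compound over a concentration range. Substrate mix (H3K4me3 12.5 µM, α-KG 25 µM, Fe²⁺, ascorbate, NAD⁺, FDH) was added, and NADH fluorescence change over 30 min gave dose-response curves.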
Of the large screens only hits and unclear results are named; the others gave an inactive call.

COC(=O)CC(NC(=O)c1ccc2c(c1)OCCCO2)c1ccccc1 (stereo not given)	none
Cc1nc(-c2ccncc2)nc(NCCNc2ncccc2C(F)(F)F)c1Cl	none
CC(C)(C)c1ccc(-c2noc(-c3ncn4c3COC(c3ccc(F)cc3)C4)n2)cc1 (stereo not given)	none
COc1ccc(OCC(O)Cn2c(N(C)C)nc3c2c(=O)n(C)c(=O)n3C)cc1 (stereo not given)	none
CCc1ccc(C(=O)N2CCC3(CC2)N(C)C(=O)CS3(=O)=O)cc1	none
CC(=O)N(CCC1(c2ccc(C)cc2)CCOC(C(C)C)C1)Cc1ccccc1 (stereo not given)	none
Cc1ccccc1CN1Cc2nc(-c3cnn(Cc4ccccc4)c3)ccc2OCC1=O	none
CCOC(=O)CCCn1nc2n(c1=O)CCN(Cc1cccc(Cl)c1)C2=O	none
Cc1noc(C)c1-c1ccc2c(n1)CN(Cc1ccc(C(F)(F)F)cc1)C(=O)CO2	none
Cc1ccc(-c2nc3cc(NC(=O)c4cc5ccccc5o4)ccc3o2)cc1Cl	none
Cc1ccccc1-c1[nH]nc2ncc(-c3cccnc3)nc12	KDM5B inhibitor 44.7µM
Cc1cccc2cc(C(=O)N3CC[C@H](CO)[C@H](O)C3)oc12	none
C[C@H]1[C@@H]2[C@@H](O)C([C@H](C)C(=O)NCCN3CCOCC3)CC[C@@]2(C)CC[C@@H]1NC(=O)c1ccccn1 (stereo not given in full)	none
Cc1nn(C(=O)c2ccc(Br)cc2)c(C)c1Sc1ccccc1	none
CC(=O)N1CCCN(CC[C@H]2CN(C(=O)c3ccc(F)cc3)CC[C@H]2CC(=O)O)CC1	none
COc1ccc(CCC(=O)N2CCCN(C(=O)C3CC3)C(c3ccccc3)CC(=O)NCC2)cc1 (stereo not given)	none
COc1ccc(S(=O)(=O)N2CC(N(C3CCOCC3)S(C)(=O)=O)C2)cc1	none
Cc1cccc(Nc2nc3ccccc3nc2NS(=O)(=O)c2ccc(F)cc2)c1	none
COCCNc1ncc(-c2ccc(OC)c(OC)c2)c2c1OCC2	KDM5B inhibitor 35µM
O=C(NC1CC1)c1ccc(-c2ccc(N3CCCCCC3)nc2)cc1	none
O=C(O)CCc1c[nH]c2ccccc12	none
COc1ccc(-c2nc(C3CC3)nc3c2CN(C(=O)c2ccccc2OC)CC3)cc1	none
O=C(NC1CCCC1)c1ccc(-c2ccc(N3CCCCC3)nc2)cc1	KDM5B inhibitor 11.2µM
Cc1nc2cc(OCc3nc(C(=O)N(C)CC4(CO)CCC4)co3)ccc2s1	none
Cc1cc(C)c(/C=C/c2onc(C)c2S(=O)(=O)N2CCC(C(=O)NCc3ccco3)CC2)c(C)c1	none
O=C(c1ccc(Cl)cc1)N1CC2(CCCN2C2COC2)Cc2ccccc21 (stereo not given)	KDM5B inhibitor 89µM
CC(Oc1ccc(Br)cc1Cl)C(=O)NN (stereo not given)	none
COc1cccc(C(=O)NCCn2ccn3nc(-c4ccc(C)c(C)c4)cc3c2=O)c1OC	KDM5B inhibitor 35.5µM
C[C@@]1(O)CCN(c2ncccc2C(=O)c2nccs2)C[C@@H]1O	none
CCOC(=O)c1c(NC(=O)c2nc(SCC)ncc2Cl)sc2c1CCCC2	none
Cc1ccc2oc(C(=O)NC3CCS(=O)(=O)C3)cc(=O)c2c1 (stereo not given)	none
O=S(=O)(N[C@H]1CO[C@H]2[C@@H]1OC[C@@H]2n1nnnc1Oc1ccc(-n2cncn2)cc1)c1cccs1	KDM5B inhibitor 18µM
COCCCNC(=O)C1(C)CN(Cc2ccccc2)Cc2ccc(NCC(C)C)nc21 (stereo not given)	none
COc1cccc(N2CCN(C(=O)c3ccc(NC(=O)c4nsc5ccccc45)cc3)CC2)c1	none
COc1ccc(NC(=O)N2C[C@@H](F)C[C@H]2C(=O)N2CCc3ccccc3C2)c(C)c1	none
CNC(=O)c1ccc(OCc2nnc(C(C)(C)C)o2)cc1	none
COc1ccc(NC(=O)c2ccc3c(c2)NC(=O)CO3)cc1	none
Cn1c(=O)[nH]c(=O)c2c1nc1n(-c3ccc(Cl)cc3)c(-c3ccccc3)cn21	none
Cn1c(SCC(=O)NCc2ccco2)nnc1C1CC1	none
Cc1noc(-c2cn(C3CCN(C(=O)c4ccc(Cl)s4)C3)nn2)n1 (stereo not given)	none
Cc1cc(N2CCC3(CCC(=O)N(CC4CCCO4)C3)CC2)nc(N)n1 (stereo not given)	none
Cc1ccc(NC(=O)CCn2ccn3nc4c(c3c2=O)CCCC4)c(F)c1	none
CSc1cccc(NC(=O)c2csc3c2CCCCC3)c1	none
CC(=O)NC(C(=O)N1CCC(c2nc3ccccc3s2)CC1)C(C)C (stereo not given)	none
CCN(Cc1ccccc1)C(=O)c1cn(-c2cccc(Cl)c2)nn1	none
O=C1NC(=NC2CCCC2)C2(CCN(Cc3ccccc3)C2)N1c1cccnc1 (stereo not given)	none
COc1ccc(CCN2CNc3c(c(=O)[nH]c(=O)n3-c3cccc(Cl)c3C)C2)cc1OC	none
COc1ccc2[nH]c(C(=O)N3CCCCCNC(=O)[C@@H]4CCC[C@@H]43)cc2c1	KDM5B inhibitor 28µM
COC(=O)COc1cccc2c1OCCO2	none
Cc1ccccc1-c1cnc2[nH]cc(CC(=O)NCCN(C)C)c2c1	KDM5B inhibitor 35µM
COc1ccc(CCC(=O)NCC(=O)N2CCCCCNC(=O)CC2c2ccccc2)cc1 (stereo not given)	none
Cc1noc(C)c1-c1cc2cc(CN(C)C)oc2c(-c2ccc([S+](C)(=O)[O-])cc2)n1	KDM5B inhibitor 39.8µM
COc1cccc2c1CCN=C2C[C@H]1CN(C(=O)C2CCC2)CC[C@H]1CC(=O)O	KDM5B inhibitor 35µM
N[C@H]1CN(C(=O)c2sccc2Cl)C[C@@H]1C1CC1	none
O=C(CCc1c[nH]c2ccccc12)N1CCC(Oc2ncccc2C(=O)N2CCCCC2)C1 (stereo not given)	none
